Sampled rows, rich in hits. Any-hit rate of the full collection: about 3.7%.
tim10-1 inh: inhibits growth of tim10-1 mutant yeast; 330,000 compounds, 2.2% hits; inhibition, % at 20 µM; S. cerevisiae tim10-1 ts strain growth, BacTiter-Glo, 24 h;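 active = inhibition of at least 40%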;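 note: mutant grown at 25 °C; 0% = DMSO wells with yeast and 100% = wells holding no yeast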
NLRP3 yeast inh: inhibitors of NALP3 inflammasome in yeast; Yeast reconstituted NLRP3/ASC/caspase-1, beta-gal luminescence, 24 h; 330,000 compounds, 0.39% hits; inhibition, % at 10 µM;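 active = inhibition of 50% or more; inactive = inhibition below 50%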;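 note: plate controls were induced DMSO wells for no effect and uninduced yeast grown without galactose for full effect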
PfHsp90 set2: inhibits growth of yeast expressing Plasmodium falciparum Hsp90 | S. cerevisiae expressing PfHsp90, BacTiter-Glo ATP, 48 h; yeast lacking PDR1 and PDR3 efflux regulators | inhibition, % at 9.4 µM | 310,000 compounds, 0.32% hits;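 active = every replicate shows inhibition above about 80%, whatever the replicate mean, limit read from the data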;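 note: 0% = DMSO neutral controls and 100% = 20 µM radicicol positive controls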
tim23-1 inh: growth inhibitors of tim23-1 mutant yeast. 330,000 compounds, 1.3% hits. S. cerevisiae tim23-1 growth, BacTiter-Glo luminescence, 24 h. inhibition, % at 20 µM;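 active = growth inhibition of the mutant yeast at or above 50%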;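 note: temperature-sensitive mutant grown at 25 °C; plate controls were DMSO-treated mutant yeast for no effect and medium wells lacking yeast for full effect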
TIM10 inh: inhibits growth of TIM10 yeast strain | inhibition, % at 10 µM | S. cerevisiae TIM10 strain growth, BacTiter-Glo luminescence, 24 h | 330,000 compounds, 1.4% hits | AID 463195;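 active = inhibition of 40% or more at the single tested concentration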;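 note: wild-type TIM10 isogenic control strain grown at permissive 25 °C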
TIM10 conf: TIM10 yeast growth inhibition, confirmed; shares compounds with TIM10 inh; S. cerevisiae tim10 strain growth, BacTiter-Glo luminescence, 24 h; inhibition, % at 10 µM; 4,600 compounds, 63% hits; AID 463215;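 active = inhibition of yeast growth at or above a set limit in either of two replicates at 10 µM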;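 note: this counterscreen used the strain with wild-type TIM10; 0% = yeast with DMSO and 100% = medium wells lacking yeast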
tim23-1 confirm: tim23-1 yeast growth inhibition, confirmed; shares compounds with tim23-1 inh; S. cerevisiae tim23-1 growth, BacTiter-Glo luminescence, 24 h; inhibition, % at 20 µM; 4,400 compounds, 83% hits; AID 463218;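 active = inhibition above about 39% in either of two replicate wells at 20 µM, limit read from the data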;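 note: temperature-sensitive tim23-1 mutant grown at 25 °C; 0% = DMSO wells with yeast and 100% = medium wells without yeast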
Active calls of the source: *; nt = no result given.

SMILES	tim10-1 inh	NLRP3 yeast inh	PfHsp90 set2	tim23-1 inh	TIM10 inh	TIM10 conf	tim23-1 confirm
N#C/C(=C\c1ccc(Sc2nc3ccccc3[nH]2)o1)c1ccccc1	33	6	6	51*	35	nt	41*
CCCCCCCCC1=NCCc2c1[nH]c1ccccc21	38	19	-8	57*	45*	13	43*
Cc1cccc(N2CCc3c2nc2ccc(Br)cc2c3N)c1	32	37	3	76*	28	nt	63*
CCCn1nnnc1NCc1ccc(N(CC)CC)cc1	-3	11	-1	-4	-7	nt	nt
COc1ccc(C2SCCN2S(=O)(=O)c2ccc(NC(C)=O)cc2)cc1 (stereo not drawn)	28	13	23	37	32	nt	nt
Cc1ccc2cc3cc(C(=O)NCCCN4CCCCCC4)oc3nc2c1	33	12	14	51*	58*	-5	23
COc1ccc(Nc2nc(N)nc(CSC(=S)N3CCCCC3)n2)cc1	37	-5	-5	25	35	nt	nt
CCCc1cc2c(cc1NC(=O)c1ccccc1C)OCO2	19	33	8	18	22	nt	nt
O=C(CNc1cc(S(=O)(=O)N2CCCC2)ccc1OCC(F)(F)F)Nc1cccc(C(F)(F)F)c1	-4	-2	7	11	-3	nt	nt
N/C(Cc1ccc(Cl)cc1)=N\OC(=O)C1CCCCC1	29	10	-12	79*	87*	-12	53*
Cc1ccc(NC(=O)C(=O)NCC2CCCO2)cc1 (stereo not drawn)	18	5	17	-9	7	nt	nt
CC(c1ccccc1)N1CCn2c(nc3cc(NC(=O)c4cccs4)ccc32)C1 (stereo not drawn)	24	16	12	53*	44*	32*	64*
CCN(CC)S(=O)(=O)c1cc(C)ccc1NC(=S)Nc1cccnc1	10	-37	-10	9	-8	nt	nt
Cc1ccc(C(=O)COC(=O)c2cn3ccccc3n2)cc1	20	27	0	57*	48*	42*	69*
C=CCS/C(N)=N\N=C\c1c(O)ccc2ccccc12	24	27	-9	53*	53*	42*	71*
O=C(Nc1ccccc1)C1CC2CCC1C2 (stereo not drawn)	-6	5	-5	21	6	nt	nt
CS(=O)(=O)c1ccc(S(=O)CC(=O)OCc2ccccc2)c([N+](=O)[O-])c1 (stereo not drawn)	nt	nt	-18	nt	nt	nt	nt
O=S(=O)(NCCCN1CCOCC1)c1ccc(Cl)s1	-19	7	-5	0	1	nt	nt
CC(=O)c1ccc(N2CCN(C(=O)/C=C/c3ccc4ccccc4n3)CC2)cc1	24	37	1	50*	64*	76*	40*
CCN(c1ccccc1)S(=O)(=O)c1ccc(OC)c(NC(=O)C2=NN(c3ccccc3)C(=O)CC2)c1	12	13	-13	2	8	nt	nt
COC(CN(C)S(=O)(=O)c1cc2c3c(c1)CCC(=O)N3CCC2)OC	-15	16	13	1	-2	nt	nt
CCCNC(=O)C(Cc1ccccc1C)NC(=O)c1ccc(C(F)(F)F)cc1 (stereo not drawn)	-1	9	nt	8	2	nt	nt
O=C(NC(=S)NC1CCCCCC1)c1cncc(Br)c1	34	22	1	51*	44*	-1	42*
Oc1ccc(Cl)cc1Cc1cc(Cl)ccc1O	-8	12	107*	73*	50*	63*	8
COc1cccc(/C=N/NC(=O)C(=O)Nc2ccccc2OC(F)(F)C(F)F)c1O	-2	17	92*	54*	45*	56*	61*
SMILES	tim10-1 inh	NLRP3 yeast inh	PfHsp90 set2	tim23-1 inh	TIM10 inh	TIM10 conf	tim23-1 confirm
C=CCn1c(=N)c(S(=O)(=O)c2ccc(C)c(C)c2)cc2c(=O)n3ccccc3nc21	6	1	-26	1	-9	nt	nt
CC(C)CN1C(=O)c2ccc(NC(=O)c3cccs3)cc2C1=O	-6	36	2	53*	46*	50*	54*
CC(=O)c1ccc(N2CCN(C(=S)NCc3ccco3)CC2)cc1	1	2	-22	8	4	nt	nt
C#CCOCCOCCOCCNc1nc(N2CCN(C(=O)Cn3cc(CCCCN)nn3)CC2)nc(N2CCN(C(=O)Cn3cc(CCCN=C(N)N)nn3)CC2)n1	-20	12	-11	13	3	nt	nt
N/C(=N\OC(=O)c1ccc(Cl)c([N+](=O)[O-])c1)c1ccccc1	34	34	13	81*	72*	72*	78*
CCc1oc2ccccc2c1C(=O)CCN1CCCCC1	33	34	3	52*	57*	41*	-121
CC1=CC(C)C2(CO)COC(c3cccnc3)C1C2C (stereo not drawn)	14	20	4	1	18	nt	nt
O=C(N/N=C/c1ccccc1)c1ccco1	-14	8	19	15	-2	nt	nt
O=C1Nc2ccc(Br)cc2/C1=C/C(=O)c1ccc2c(c1)OCO2	17	17	106*	73*	53*	64*	-70
CC(C)=CCc1c(O)ccc(C(=O)Cc2ccccc2)c1O	19	20	-9	67*	41*	58*	-32
Cc1ccc(CNC(=O)CCSCc2cccc(F)c2)cc1	13	41	-33	20	2	nt	nt
Cc1ccc(-c2nnc(N3CCCCCC3)c3ccccc23)cc1	25	35	0	60*	44*	15	54*
O=C(C#Cc1ccccc1)c1ccco1	22	-28	104*	61*	56*	69*	62*
O=C(Nc1ccc2c(c1)OCCO2)c1cccs1	15	37	7	56*	45*	50*	65*
Cc1ccccc1CNC(=O)c1ccc(CSCc2ccccc2)cc1	16	27	14	21	26	nt	nt
O=S(=O)(c1c(F)cccc1F)C1CCN(S(=O)(=O)c2ccc3c(c2)OCCO3)CC1	9	13	-6	21	4	nt	nt
COc1ccccc1OCCCN1C(=O)C(=O)c2cccc(C)c21	9	24	17	37	18	nt	nt
COC(=O)c1ccc(NC(=O)c2nc(S(=O)(=O)Cc3cccc(C)c3)ncc2Cl)cc1	32	16	109*	69*	1	nt	51*
CC1=NN(C(N)=S)C(=O)C1N=Nc1c(Br)cc(Br)cc1Br (stereo not drawn)	35	36	-85	60*	45*	60*	63*
COc1cccc(-c2nc(C#N)c(N3CCN(C(=O)c4ccco4)CC3)o2)c1	23	28	4	33	3	nt	nt
Cc1nn(-c2ccccc2)c2c1C(c1ccco1)C(C#N)=C(N)O2 (stereo not drawn)	7	16	-1	24	8	nt	nt
COc1ccc(C2CC(=O)Oc3cc(C)c(Cl)cc32)cc1 (stereo not drawn)	26	nt	6	53*	9	nt	40*
CC1(C)N=C(c2ccc(Cl)cc2)C(=O)N1	7	6	10	2	-2	nt	nt
Cc1[nH]nc2c1C(c1ccco1)C(C#N)=C(N)O2 (stereo not drawn)	0	6	1	6	16	nt	nt
CCOc1ccccc1/C=c1\sc2ncnn2c1=O	38	24	nt	60*	43*	32*	74*

High-throughput results (PubChem)
